# Reference: PubChem BioAssay (NCATS)
# Inconclusive results are not listed. A call without a number means that no potency is given here. Active and inactive are the calls of the source. Unless noted, the call rests on the fitted dose curve; in most records, active means well fitted curve in the direction sought with a large enough effect; inconclusive means small, poorly fitted or top-dose-only effect, or another doubt; inactive means no such curve, though single readings can be large; an effect the other way counts as inactive or inconclusive.
# What was measured:
# [1] = NCATS anti-infectives library activity on HEK293 viability as a counter-qHTS vs the C. elegans viability qHTS (AID 1745854);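 further: HEK293 cells exposed to compounds for 24 hr before the viability read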
# Procedure, shortened: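 Counter-screen for cytotoxicity: HEK293, 24 hr, 37C, compounds up to 41.7 uM final (a dilution series, 1:5). Readout CellTiter-Glo luminescence, 10 min RT. Digitonin control, 83.3 uM final.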
# [2] = molecular target: Rap guanine nucleotide exchange factor 3 (Homo sapiens) (UniProt O95398); experiment: Confirmatory qHTS for antagonist of cAMP-regulated guanine nucleotide exchange factor 3 (EPAC1) (AID 1645880); further: nearly all actives have a fitted effect of over 55% in size
# Chain of Rap guanine nucleotide exchange factor 3 (Homo sapiens) (O95398 whole entry, looked up): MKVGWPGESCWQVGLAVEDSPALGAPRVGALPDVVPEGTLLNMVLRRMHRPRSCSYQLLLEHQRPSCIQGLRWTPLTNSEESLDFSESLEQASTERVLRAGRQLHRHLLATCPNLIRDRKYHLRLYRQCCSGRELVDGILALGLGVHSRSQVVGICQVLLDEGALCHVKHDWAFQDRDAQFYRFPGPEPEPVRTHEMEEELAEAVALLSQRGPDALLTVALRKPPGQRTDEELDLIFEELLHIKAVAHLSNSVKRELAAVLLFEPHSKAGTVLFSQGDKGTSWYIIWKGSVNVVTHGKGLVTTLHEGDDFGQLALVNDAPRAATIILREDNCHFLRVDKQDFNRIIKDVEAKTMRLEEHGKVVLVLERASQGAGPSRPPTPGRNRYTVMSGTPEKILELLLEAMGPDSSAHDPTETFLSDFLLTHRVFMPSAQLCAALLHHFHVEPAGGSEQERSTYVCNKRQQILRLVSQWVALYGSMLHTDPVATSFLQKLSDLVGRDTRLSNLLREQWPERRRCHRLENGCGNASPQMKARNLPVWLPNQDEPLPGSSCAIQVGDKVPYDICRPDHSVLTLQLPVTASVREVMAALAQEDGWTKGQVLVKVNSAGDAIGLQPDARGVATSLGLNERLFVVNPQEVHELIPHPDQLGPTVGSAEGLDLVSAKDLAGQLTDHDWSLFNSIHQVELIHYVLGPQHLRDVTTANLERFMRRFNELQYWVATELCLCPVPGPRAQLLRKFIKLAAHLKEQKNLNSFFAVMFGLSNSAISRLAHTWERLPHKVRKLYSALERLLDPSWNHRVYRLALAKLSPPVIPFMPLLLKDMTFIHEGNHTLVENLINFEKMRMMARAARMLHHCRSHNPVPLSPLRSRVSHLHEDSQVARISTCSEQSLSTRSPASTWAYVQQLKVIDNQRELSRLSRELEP
# Procedure, shortened: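 Released BODIPY-GDP fluoresces less than Rap1-bound BODIPY-GDP; the signal is followed at 480/540 nm at 5-min intervals over 30 min, after 5 min at room temperature. Reactions contain 100 nM EPAC1, 250 nM RAP1B-BODIPY-GDP and 50 uM GDP; results are normalized to ATA and DMSO.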
# [3] = molecular target: Rap guanine nucleotide exchange factor 3 (Homo sapiens) (UniProt O95398); experiment: Confirmatory qHTS for agonist of cAMP-regulated guanine nucleotide exchange factor 3 (EPAC1) (AID 1645881);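 further: EPAC1 catalysed release of BODIPY-GDP from Rap1B seen as fluorescence loss; nearly all actives have a fitted effect of over 75% in size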
# [4] = molecular target: Rap guanine nucleotide exchange factor 4 (Homo sapiens) (UniProt Q8WZA2); experiment: Confirmatory qHTS for agonist of cAMP-regulated guanine nucleotide exchange factor 4 (EPAC2) (AID 1645884);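 further: nucleotide exchange releases bodipy-GDP from Rap1 and this lowers its fluorescence; nearly all actives have a fitted effect of over 65% in size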
# Chain of Rap guanine nucleotide exchange factor 4 (Homo sapiens) (Q8WZA2 whole entry, looked up): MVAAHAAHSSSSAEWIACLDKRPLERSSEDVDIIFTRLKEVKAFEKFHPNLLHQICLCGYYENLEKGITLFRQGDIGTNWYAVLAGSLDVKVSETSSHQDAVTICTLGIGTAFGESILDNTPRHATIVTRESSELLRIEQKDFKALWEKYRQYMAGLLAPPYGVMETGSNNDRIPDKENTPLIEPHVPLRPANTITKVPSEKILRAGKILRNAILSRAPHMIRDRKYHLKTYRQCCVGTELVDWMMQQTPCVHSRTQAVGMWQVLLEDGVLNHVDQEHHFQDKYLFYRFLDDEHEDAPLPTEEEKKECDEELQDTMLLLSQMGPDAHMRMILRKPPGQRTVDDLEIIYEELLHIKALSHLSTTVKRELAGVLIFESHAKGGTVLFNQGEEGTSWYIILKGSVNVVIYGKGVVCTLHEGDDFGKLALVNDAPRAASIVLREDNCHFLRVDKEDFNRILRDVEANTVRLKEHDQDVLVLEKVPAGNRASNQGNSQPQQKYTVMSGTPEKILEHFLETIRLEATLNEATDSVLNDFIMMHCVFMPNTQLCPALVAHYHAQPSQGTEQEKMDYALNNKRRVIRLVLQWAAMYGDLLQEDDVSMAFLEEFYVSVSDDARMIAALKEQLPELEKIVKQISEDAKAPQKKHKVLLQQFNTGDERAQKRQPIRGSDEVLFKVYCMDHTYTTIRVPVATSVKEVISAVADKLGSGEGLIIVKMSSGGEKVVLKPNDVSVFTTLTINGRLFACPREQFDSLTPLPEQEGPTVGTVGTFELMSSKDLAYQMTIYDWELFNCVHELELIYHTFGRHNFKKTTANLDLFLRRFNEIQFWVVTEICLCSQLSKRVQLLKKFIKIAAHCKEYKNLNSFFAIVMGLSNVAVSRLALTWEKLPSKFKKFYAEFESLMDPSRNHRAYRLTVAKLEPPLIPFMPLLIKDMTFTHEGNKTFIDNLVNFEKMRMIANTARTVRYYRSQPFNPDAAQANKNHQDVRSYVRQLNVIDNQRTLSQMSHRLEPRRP
# [5] = molecular target: Rap guanine nucleotide exchange factor 4 (Homo sapiens) (UniProt Q8WZA2); experiment: Confirmatory qHTS for antagonist of cAMP-regulated guanine nucleotide exchange factor 4 (EPAC2) (AID 1645885); further: nearly all actives have a fitted effect of over 25% in size
# [6] = NCATS anti-infectives library activity on the primary C. elegans qHTS viability assay (AID 1745855; calls by dose curve; further: potency means the concentration at half of the fitted maximal effect)
# Procedure, shortened: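 GFP read-out by 488 nm laser cytometry at day 0, 3 and 7, gated on object perimeter, area and peak intensity, scored viability of PE254-GFP-FLuc worms exposed to compound in S medium with bacterial capsules at 21 °C.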
smiles,measurement,setting,value
CC(=O)N=c1sc(S(N)(=O)=O)nn1C,outcome,[1],inactive
COc1ccc2c(c1)N(C[C@H](C)CN(C)C)c1ccccc1S2,outcome,[2],inactive
same,outcome,[3],inactive
same,outcome,[4],inactive
same,Potency,[5],inactive
O=C1c2c(O)cccc2[C@H]([C@@H]2O[C@H](CO)[C@@H](O)[C@H](O)[C@H]2O)c2cc(CO)cc(O)c21,outcome,[1],inactive
C=CC[C@@H]1/C=C(\C)C[C@H](C)C[C@H](OC)[C@H]2O[C@@](O)(C(=O)C(=O)N3CCCC[C@H]3C(=O)O[C@H](/C(C)=C/[C@@H]3CC[C@@H](O)[C@H](OC)C3)[C@H](C)[C@@H](O)CC1=O)[C@H](C)C[C@@H]2OC,outcome,[3],inactive
same,outcome,[4],inactive
same,outcome,[1],inactive
same,Potency,[6],3.65 µM (active)
O=C(NNCS(=O)(=O)O)c1ccncc1,outcome,[2],inactive
same,outcome,[3],inactive
same,outcome,[4],inactive
same,Potency,[5],inactive
CCOC(=O)Oc1c(OC)cc(C(=O)O[C@@H]2C[C@@H]3CN4CCc5c([nH]c6cc(OC)ccc56)[C@H]4C[C@@H]3[C@H](C(=O)OC)[C@H]2OC)cc1OC,outcome,[2],inactive
same,outcome,[3],inactive
same,outcome,[4],inactive
Cc1c(O)c(=O)ccn1C,outcome,[1],inactive
NC(=O)Oc1ccc(Cc2ccccc2)cc1,outcome,[2],inactive
same,outcome,[3],inactive
same,outcome,[4],inactive
same,Potency,[5],inactive
CC1CC(OC(=O)C(O)c2ccccc2)CC(C)(C)C1 (centres undefined),outcome,[2],inactive
same,outcome,[3],inactive
same,outcome,[4],inactive
COc1ccc(/C=C/C(=O)O)cc1,outcome,[2],inactive
same,outcome,[3],inactive
same,outcome,[4],inactive
same,Potency,[5],inactive
CC(C)[C@@H](C)/C=C/[C@@H](C)[C@H]1CC[C@H]2/C(=C/C=C3\C[C@@H](O)CC[C@@H]3C)CCC[C@]12C,outcome,[2],inactive
same,outcome,[3],inactive
same,outcome,[4],inactive
O=C(O)c1cc(N=Nc2ccc(O)c(C(=O)O)c2)ccc1O,outcome,[3],inactive
same,outcome,[4],inactive
